# Measurements from PubChem BioAssay (NCI).
# This is part of a sample that, as a whole, favours compounds with a hit. Of some 79,000 tested, about 15% had one in any assay. Unmarked numbers belong to inactive results. The source made the active and inactive calls. Cut-off read from the data, not from the text of the source: active = growth inhibition above about 70%; inactive = the rest.
# Columns and labels:
# [1] = NCI Yeast Anticancer Drug Screen. Data for the rad50 strain (AID 155);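 note: 0% = growth of vehicle-only cultures of the same strain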; conditions: S. cerevisiae rad50 strain growth inhibition, stronger effect = higher value
# Method in brief: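 Vehicle-treated cultures provide the reference for the growth inhibition reported for compound-exposed, repair-deficient yeast.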
# [2] = NCI Yeast Anticancer Drug Screen. Data for the mec2-1 strain (AID 157); conditions: S. cerevisiae mec2-1 strain, stronger effect = higher value
# Method in brief: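 Test agents were screened against the mec2-1 yeast strain, with defined DNA repair or cell cycle alteration. Growth was scored as inhibition against vehicle-only controls.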
# [3] = NCI Yeast Anticancer Drug Screen. Data for the sgs1 mgt1 strain (AID 161);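 note: 0% = growth of cultures given vehicle only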; conditions: S. cerevisiae sgs1 mgt1 strain, stronger effect = higher value
# Method in brief: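 Read-out: growth inhibition vs vehicle controls. Cells: mutant yeast strain deficient in DNA damage repair.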
# [4] = NCI Yeast Anticancer Drug Screen. Data for the cln2 rad14 strain (AID 165);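 note: 0% = growth equal to vehicle treated cultures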; conditions: S. cerevisiae cln2 rad14 strain, stronger effect = higher value
# Method in brief: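 Growth of compound-exposed yeast (cln2 rad14 genotype) measured and expressed as inhibition relative to vehicle.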
# [5] = NCI Yeast Anticancer Drug Screen. Data for the bub3 strain (AID 167); conditions: S. cerevisiae bub3 mutant strain, stronger effect = higher value
# Method in brief: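 Mutant yeast screening strain plus compound; vehicle-treated cultures serve as the 0% inhibition reference.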
# [6] = NCI Yeast Anticancer Drug Screen. Data for the mlh1 rad18 strain (AID 175); conditions: S. cerevisiae mlh1 rad18 strain growth inhibition, stronger effect = higher value
# Method in brief: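 In this whole-cell yeast screen, a strain with altered DNA damage repair is challenged with compound, and its growth is measured against matched vehicle-treated controls.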
# [7] = at 5.0 µM (retest, dose inferred, filed as 0.5)
# [8] = at 50.0 µM (retest, dose inferred, filed as 5.0)
Compound,"growth inhibition [1, 7] [%]","growth inhibition [1, 8]",growth inhibition ([1]; at 50.0 µM),"growth inhibition [2, 7] [%]","growth inhibition [2, 8]",growth inhibition ([2]; at 50.0 µM),"growth inhibition [3, 7] [%]","growth inhibition [3, 8]",growth inhibition ([3]; at 50.0 µM),"growth inhibition [4, 7] [%]","growth inhibition [4, 8]",growth inhibition ([4]; at 50.0 µM),"growth inhibition [5, 7] [%]","growth inhibition [5, 8]",growth inhibition ([5]; at 50.0 µM),"growth inhibition [6, 7]","growth inhibition [6, 8]",growth inhibition ([6]; at 50.0 µM)
Cc1cc(C2c3ccccc3-c3ccccc32)cc(C)c1O,9,7%,98.3% (active),4,5%,98.6% (active),4,8%,98.8% (active),-1,-9%,97.3% (active),-1,8%,97.2% (active),7%,18%,98.5% (active)
Nc1ccc2c(c1)S(=O)(=O)c1cc(N)ccc1-2,22,27%,41.4%,19,15%,18.8%,20,19%,-29%,18,25%,5.8%,22,27%,-17.8%,26%,25%,-43.8%
O=C(Cc1nc2ccccc2s1)Nc1cccc(C(F)(F)F)c1,41,98% (active),92.2% (active),39,100% (active),93.7% (active),54,99% (active),94.7% (active),32,98% (active),92.6% (active),35,99% (active),92.4% (active),64%,99% (active),93% (active)
CC(C)CCOC(=O)Nc1cccc(Cl)c1,2,76% (active),62.1%,-4,11%,12.8%,0,36%,66.2%,1,-8%,13.2%,47,17%,-0.75%,4%,33%,44%
C(CCCCCN1CCCCC1)CCCCN1CCCCC1,-14,-9%,-2.7%,-20,-8%,5.4%,3,-14%,7.2%,3,6%,6.75%,-11,-18%,-27.2%,-1%,10%,6.85%
OC(CBr)c1cc(-c2ccccc2)nc2ccccc12 (configuration not stated),-3,98% (active),-5.25%,-2,96% (active),18.1%,-3,97% (active),41.8%,-17,93% (active),-24.7%,1,99% (active),69.3%,-3%,97% (active),28.2%
Cc1cc(N2C(=O)CSC2=S)c([N+](=O)[O-])cc1C,23,99% (active),99.2% (active),17,100% (active),99.5% (active),64,99% (active),99.5% (active),7,97% (active),99.1% (active),42,99% (active),99.5% (active),84% (active),99% (active),99.3% (active)
O=[N+]([O-])c1cc(Br)cc2c1nc(NCCCO)c1ccccc12,42,93% (active),95.7% (active),11,92% (active),96.4% (active),43,96% (active),98.5% (active),33,89% (active),94.3% (active),12,96% (active),94.6% (active),59%,97% (active),98.8% (active)
O=C(Nc1ccccc1)OCCN=C1c2ccccc2CCc2ccccc21,4,95% (active),66.1%,-35,96% (active),76.2% (active),-27,95% (active),81.7% (active),-30,94% (active),84% (active),-30,96% (active),83.9% (active),-22%,95% (active),88.8% (active)
